# Measurements: PubChem BioAssay (NCATS)
# Several values for one entry are separate records, joined by “and”; a condition that tells them apart may be missing. Identical values can stand only once. Unmarked numbers belong to inactive results. Records with an inconclusive call do not appear. This is one part of the list. Entries that show only a call come without a potency. Activity calls are given as the source filed them. Unless noted, the call rests on the fitted dose curve; in most records, active means well fitted curve in the direction sought with a large enough effect; inconclusive means small, poorly fitted or top-dose-only effect, or another doubt; inactive means no such curve, though single readings can be large; an effect the other way counts as inactive or inconclusive.
# Assays:
# [1] = target: Androgen receptor (Homo sapiens) (UniProt P10275); experiment: qHTS assay for small molecule agonists of androgen receptor signaling (AID 588515; active means well fitted curve in the direction sought with a large enough effect in the signal ratio, with a control signal flat; the % refers to the signal ratio); conditions: AR-UAS-bla HEK293, beta-lactamase ratio, agonist 16 h; stronger effect = higher value
# Method in brief: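 Stimulation of an AR-responsive β-lactamase reporter in GripTite HEK293 cells was measured after 16 h compound exposure at 37 °C, via CCF4 fluorescence after 2 h RT. EC50 from Hill fits, normalized to R1881 at 30 nM.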
# [2] = qHTS assay to identify small molecules that stimulate interleukin-8 (IL-8) secretion (AID 651758; active means well fitted activation curve with a large enough effect in the signal ratio; the % refers to the signal ratio; further: potency means the concentration at half of the fitted maximal effect); conditions: HTRF ratio (665/615); series mostly up to 92.2 µM
# Method in brief: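 Compounds are added to THP-1 cells (2000 per well) and left 16 hrs at 37 C. A labeled anti-IL-8 antibody pair is then added, and IL-8 secretion is measured by time-resolved FRET after 1-3 hrs at room temperature.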
# [3] = target: Cytochrome P450 3A4 (Homo sapiens) (UniProt P08684); experiment: qHTS Assay for Activators of Cytochrome P450 3A4 (AID 885); conditions: recombinant CYP3A4, Luciferin-PPXE luminescence, 60 min; series mostly up to 11.4 µM; further: nearly all actives have a fitted effect of over 65% in size; further: potency means the concentration at half of the fitted maximal effect
# Method in brief: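 Activators are scored by enhanced luminescence from CYP3A4 conversion of luciferin-PPXE (25uM, equal to KM) to luciferin, after 60 min at RT with an NADPH-regenerating system.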
# [4] = target: Androgen receptor (Homo sapiens) (UniProt P10275); experiment: qHTS assay for small molecule antagonists of androgen receptor signaling (AID 588516; active means well fitted curve in the direction sought with a large enough effect in the signal ratio, with a control signal flat, not every such curve was filed as active; the % refers to the signal ratio); conditions: AR-UAS-bla HEK293, beta-lactamase ratio, antagonist mode, 16 h; series mostly up to 76.8 µM
# Method in brief: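 Antagonist mode: inhibition of R1881-stimulated (10 nM final) bla reporter in GeneBLAzer AR HEK 293 cells, 16 h at 37C, compounds titrated. IC50 and efficacy from Hill-equation fits of 405/460–530 nm FRET ratios.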
# [5] = target: ATP-dependent 6-phosphofructokinase (Trypanosoma brucei brucei) (UniProt O15648); experiment: qHTS Assay to Find Inhibitors of T. brucei phosphofructokinase: hit validation (AID 492961);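 further: luminescence reports ADP formed as PFK phosphorylates fructose-6-phosphate with ATP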; conditions: T. brucei PFK, ADP-Glo luminescence; series mostly up to 51.4 µM
# Method in brief: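 Inhibition of parasite PFK is measured as reduced ADP formation, quantified via luciferase after ATP depletion. Assay used 0.1 mM ATP, 0.5 mM F6P, 1.25 nM enzyme, 45 min incubation.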
# CP185 = experiment: qHTS profiling for inhibitors of Plasmodium falciparum proliferation (AID 504749); further: nearly all actives have a fitted effect of over 60% in size; conditions: P. falciparum in erythrocytes, SYBR Green DNA, 72 h; series mostly up to 28.7 µM
# Method in brief: (§1)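 Each compound contacts P. falciparum-infected red blood cells for 72 h at 37 C; lysis buffer (Tris, EDTA, saponin, Triton X, SYBR Green I) is added and fluorescence measured next morning; values normalized to controls.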
# CP191 = experiment: as above; conditions: P. falciparum in erythrocytes, SYBR Green DNA, 72 h; series mostly up to 28.7 µM
# Method in brief: as §1
# CP192 = experiment: as above; conditions: P. falciparum in erythrocytes, SYBR Green DNA, 72 h; series mostly up to 28.7 µM
# Method in brief: as §1
# CP194 = experiment: as above; conditions: P. falciparum in erythrocytes, SYBR Green DNA, 72 h; series mostly up to 28.7 µM
# Method in brief: as §1
# CP201 = experiment: as above; conditions: P. falciparum in erythrocytes, SYBR Green DNA, 72 h; series mostly up to 28.7 µM
# Method in brief: as §1
# CP203 = experiment: as above; conditions: P. falciparum in erythrocytes, SYBR Green DNA, 72 h; series mostly up to 28.7 µM
# Method in brief: as §1
# DFO2036 = experiment: as above; conditions: P. falciparum in erythrocytes, SYBR Green DNA, 72 h; series mostly up to 28.7 µM
# Method in brief: as §1
# P94_40 = experiment: as above; conditions: P. falciparum in erythrocytes, SYBR Green DNA, 72 h; series mostly up to 28.7 µM
# Method in brief: as §1
# PC49 = experiment: as above; conditions: P. falciparum in erythrocytes, SYBR Green DNA, 72 h; series mostly up to 28.7 µM
# Method in brief: as §1
# TAB113 = experiment: as above; conditions: P. falciparum in erythrocytes, SYBR Green DNA, 72 h; series mostly up to 28.7 µM
# Method in brief: as §1
# [6] = target: DNA dC->dU-editing enzyme APOBEC-3G (Homo sapiens) (UniProt Q9HC16); experiment: qHTS for inhibitors of Vif-A3G interactions: Validation (AID 588379); conditions: Vif-A3G protein interaction assay; series mostly up to 46.1 µM
# Method in brief: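 Yellow fluorescence (Ex 488, Em 500-530) of Vif-coexpressing HeLa A3G-eYFP cells, scanned by Acumen cytometer, reports blocked A3G degradation. Cells plated at 700/well overnight at 37 deg C before compound addition, then a further overnight compound incubation at 37 deg C.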
# [7] = Counterscreen for APE1 Inhibitors: Fluorescent Dye Displacement Assay (AID 2564); conditions: DNA fluorescent dye displacement counterscreen, fluorescence; series mostly up to 28.5 µM;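 further: loss of thiazole orange fluorescence as the dye is displaced from duplex DNA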
# Method in brief: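 Endpoint fluorescence read at 480 nm excitation / 540 nm emission; DNA-binding compounds lower signal by displacing 250 nM Thiazole Orange from 50 nM dsDNA containing a tetrahydrofuran abasic site, Tris-HCl pH7.5 buffer with NaCl and MgCl2.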
# [8] = target: Endonuclease 4 (Escherichia coli (strain K12)) (UniProt P0A6C1); experiment: Counterscreen for APE1 Inhibitors: qHTS Assay for Inhibitors of Endonuclease IV (AID 2565); conditions: E. coli Endo IV, fluorogenic AP-site DNA cleavage; series mostly up to 27.1 µM
# Method in brief: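 Conditions: 2 nM enzyme, 50 nM TAMRA/BHQ-2 substrate, pH 7.5 Tris buffer with 2 mM MgCl2, RT. Compound preincubation 15 min; readout three fluorescence reads 60 s apart, third-minus-first.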
# [9] = target: DNA repair nuclease/redox regulator APEX1 (Homo sapiens) (UniProt P27695); experiment: qHTS FP-Based Assay for Inhibitors of the Human Apurinic/apyrimidinic Endonuclease 1 (APE1) (AID 2573); conditions: APE1 binding to TAMRA-labelled double-stranded DNA, fluorescence polarization displacement; series mostly up to 28.5 µM
# Chain of DNA repair nuclease/redox regulator APEX1 (Homo sapiens) (P27695 whole entry, looked up): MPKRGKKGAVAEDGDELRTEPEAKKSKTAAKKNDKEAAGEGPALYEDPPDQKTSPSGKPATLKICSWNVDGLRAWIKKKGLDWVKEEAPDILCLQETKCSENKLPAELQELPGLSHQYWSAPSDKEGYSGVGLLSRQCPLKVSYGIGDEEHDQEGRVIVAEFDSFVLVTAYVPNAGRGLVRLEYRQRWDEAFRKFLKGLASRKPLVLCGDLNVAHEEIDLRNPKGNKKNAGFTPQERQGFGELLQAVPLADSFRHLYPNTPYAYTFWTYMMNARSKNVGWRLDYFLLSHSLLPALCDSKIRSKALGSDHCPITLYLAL
# Chain of Androgen receptor (Homo sapiens) (P10275 whole entry, looked up): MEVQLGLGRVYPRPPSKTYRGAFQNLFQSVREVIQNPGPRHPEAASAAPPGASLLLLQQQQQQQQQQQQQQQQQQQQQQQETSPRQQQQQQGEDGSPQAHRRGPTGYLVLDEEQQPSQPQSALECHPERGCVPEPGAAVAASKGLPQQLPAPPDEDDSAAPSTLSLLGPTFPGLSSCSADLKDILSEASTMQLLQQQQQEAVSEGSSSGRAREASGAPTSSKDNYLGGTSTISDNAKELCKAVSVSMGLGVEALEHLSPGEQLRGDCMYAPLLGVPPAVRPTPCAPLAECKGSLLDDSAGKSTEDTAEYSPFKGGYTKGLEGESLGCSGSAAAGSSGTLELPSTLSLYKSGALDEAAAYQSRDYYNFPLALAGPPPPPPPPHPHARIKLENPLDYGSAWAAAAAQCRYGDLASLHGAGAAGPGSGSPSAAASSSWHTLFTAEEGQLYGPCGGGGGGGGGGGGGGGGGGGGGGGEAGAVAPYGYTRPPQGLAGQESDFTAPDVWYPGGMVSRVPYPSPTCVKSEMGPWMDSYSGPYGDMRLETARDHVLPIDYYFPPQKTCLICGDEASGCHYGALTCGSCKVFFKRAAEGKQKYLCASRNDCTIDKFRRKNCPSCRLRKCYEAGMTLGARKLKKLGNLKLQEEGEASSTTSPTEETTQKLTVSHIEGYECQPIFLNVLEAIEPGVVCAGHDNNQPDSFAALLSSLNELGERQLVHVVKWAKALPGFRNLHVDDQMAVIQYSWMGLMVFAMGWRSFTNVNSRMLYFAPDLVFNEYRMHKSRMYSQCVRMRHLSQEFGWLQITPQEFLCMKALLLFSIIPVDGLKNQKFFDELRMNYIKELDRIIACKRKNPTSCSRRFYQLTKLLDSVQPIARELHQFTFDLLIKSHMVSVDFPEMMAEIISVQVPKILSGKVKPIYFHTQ
# Chain of Cytochrome P450 3A4 (Homo sapiens) (P08684 whole entry, looked up): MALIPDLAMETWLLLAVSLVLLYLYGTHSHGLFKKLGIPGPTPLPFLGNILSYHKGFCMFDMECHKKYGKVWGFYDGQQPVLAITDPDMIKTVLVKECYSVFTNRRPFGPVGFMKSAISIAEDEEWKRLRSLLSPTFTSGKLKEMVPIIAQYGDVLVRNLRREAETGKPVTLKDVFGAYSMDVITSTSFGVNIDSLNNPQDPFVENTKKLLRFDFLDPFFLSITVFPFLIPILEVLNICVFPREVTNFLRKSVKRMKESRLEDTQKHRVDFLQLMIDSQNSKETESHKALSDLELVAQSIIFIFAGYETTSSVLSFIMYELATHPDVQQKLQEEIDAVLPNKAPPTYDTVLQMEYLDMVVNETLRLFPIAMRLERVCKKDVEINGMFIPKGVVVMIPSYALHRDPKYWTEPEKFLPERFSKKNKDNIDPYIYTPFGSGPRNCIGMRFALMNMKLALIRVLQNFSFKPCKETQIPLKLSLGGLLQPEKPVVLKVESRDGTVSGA
# Chain of ATP-dependent 6-phosphofructokinase (Trypanosoma brucei brucei) (O15648 whole entry, looked up): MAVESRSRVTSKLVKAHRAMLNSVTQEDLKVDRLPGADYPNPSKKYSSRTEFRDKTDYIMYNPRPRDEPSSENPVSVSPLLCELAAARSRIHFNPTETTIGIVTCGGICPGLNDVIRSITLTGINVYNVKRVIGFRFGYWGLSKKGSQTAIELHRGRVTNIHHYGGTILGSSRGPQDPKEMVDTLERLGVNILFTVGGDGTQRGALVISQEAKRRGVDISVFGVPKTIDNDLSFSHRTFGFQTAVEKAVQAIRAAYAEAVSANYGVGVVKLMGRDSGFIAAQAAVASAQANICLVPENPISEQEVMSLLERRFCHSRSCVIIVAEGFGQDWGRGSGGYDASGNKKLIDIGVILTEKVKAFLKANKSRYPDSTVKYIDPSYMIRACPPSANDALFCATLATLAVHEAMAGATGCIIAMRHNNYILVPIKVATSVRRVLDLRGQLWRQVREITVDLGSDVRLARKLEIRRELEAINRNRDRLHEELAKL
# Chain of DNA dC->dU-editing enzyme APOBEC-3G (Homo sapiens) (Q9HC16 whole entry, looked up): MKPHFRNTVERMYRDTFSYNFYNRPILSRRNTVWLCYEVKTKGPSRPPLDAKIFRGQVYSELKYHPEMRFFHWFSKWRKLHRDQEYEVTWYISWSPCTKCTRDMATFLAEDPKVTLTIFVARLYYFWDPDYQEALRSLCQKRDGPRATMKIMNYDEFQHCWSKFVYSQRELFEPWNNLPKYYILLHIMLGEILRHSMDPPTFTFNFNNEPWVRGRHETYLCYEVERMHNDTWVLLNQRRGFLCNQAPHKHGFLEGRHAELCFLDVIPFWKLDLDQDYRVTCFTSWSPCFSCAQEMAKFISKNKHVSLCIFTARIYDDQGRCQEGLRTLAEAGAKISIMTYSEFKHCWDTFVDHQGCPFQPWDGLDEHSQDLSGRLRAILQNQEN
compound,measurement,setting,value
Nc1ccc(-c2ccc(N)c(O)c2)cc1O,activation,[1],4.81%
Oc1ccc(O)c2c(O)cccc12,Potency,[2],75 µM (active)
O=C(OCc1ccccc1)c1ccccc1O,Potency,[2],inactive
c1c[nH]cn1,Potency,[2],inactive
CCc1ccc(C(c2ccc(CC)cc2)C(Cl)Cl)cc1,activation,[1],-10.8%
CCCCNCC,Potency,[2],inactive
Nc1ccc(N=Nc2ccccc2)c(N)c1,Potency,[3],inactive
Cc1c(N)cccc1Cl,Potency,[2],inactive
C/C(Cl)=C/CCl,activation,[1],10.2%
same,outcome,[4],inactive
CC(=O)OCc1ccc2c(c1)OCO2,Potency,[2],inactive
CC1=C(/C=C/C(C)=C/C=C/C(C)=C/C=O)C(C)(C)CCC1,Potency,[3],inactive
same,Potency,[2],0.422 µM (active)
CCNC(=S)NCC,Potency,[3],inactive
C/C=C1/C(=O)C[C@H]2[C@@H]3CCC4=CC(=O)CC[C@]4(C)[C@H]3CC[C@]12C,Potency,[3],1 µM (active)
COc1cc(-c2ccc(N=C=O)c(OC)c2)ccc1N=C=O,Potency,[3],inactive
CCOC(=O)C1OC1c1ccccc1 (stereo not given),Potency,[2],59.6 µM (active)
OC1CCCCC1,Potency,[2],inactive
Nc1cc([N+](=O)[O-])ccc1O,activation,[1],-20.1%
same,outcome,[4],inactive
Oc1ccc2c(c1)OCO2,Potency,[2],inactive
C/C=C/C=C/C=O,outcome,[4],inactive
CCC(Cl)CC(Cl)C(Cl)C(Cl)C(Cl)C(C)Cl (stereo not given),activation,[1],-4.22%
same,Potency,[2],inactive
c1ccc(COCc2ccccc2)cc1,Potency,[2],inactive
C=C1CC[C@H](O)C/C1=C/C=C1\CCC[C@]2(C)[C@@H]([C@H](C)CCCC(C)C)CC[C@@H]12,Potency,[3],inactive
same,outcome,[5],inactive
same,Potency,CP185,inactive
same,Potency,CP191,inactive
same,Potency,CP192,inactive
same,Potency,CP194,inactive
same,Potency,CP201,inactive
same,Potency,CP203,inactive
same,Potency,DFO2036,inactive
same,Potency,P94_40,inactive
same,Potency,PC49,inactive
same,Potency,TAB113,inactive
c1ccc2c(c1)ccc1ccccc12,activation,[1],-2.75% and -0.0415%
same,outcome,[4],inactive
Nc1cnn([C@@H]2O[C@H](CO)[C@@H](O)[C@H]2O)c(=O)n1,Potency,[2],75 µM (active)
C=Cc1cccc(C)c1,Potency,[2],inactive
COc1ccc(C)cc1N,activation,[1],1.38%
c1ccc2ncccc2c1,Potency,[2],inactive
Nc1ccccc1O,Potency,[2],66.8 µM (active)
CCCCOC(=O)COc1ccc(Cl)cc1Cl,Potency,[2],inactive
CC/C=C/C/C=C/C/C=C/CCCCCCCC(=O)OCC,Potency,[3],inactive
CC(=O)CC(=O)Nc1ccccc1,Potency,[2],inactive
Cc1cc(=O)oc2cc(O)cc(O)c12,Potency,[3],inactive
OCC(CO)(CBr)CBr,Potency,[2],inactive
C=CC(C)(O)CCCC(C)CCCC(C)CCCC(C)C (stereo not given),Potency,[3],inactive
same,outcome,[6],inactive
CCCCC(CC)COCCCN (stereo not given),Potency,[3],inactive
Cc1ccccc1OCC1CO1 (stereo not given),Potency,[2],inactive
Cc1ccc(C(=O)O)cc1[N+](=O)[O-],activation,[1],6.4%
same,outcome,[4],inactive
Cc1ccc(N)cc1[N+](=O)[O-],outcome,[4],inactive
CC(C)COC(=O)COc1cc(Cl)c(Cl)cc1Cl,Potency,[2],inactive
CCCCCCc1ccc(-c2ccc(C#N)cc2)cc1,Potency,[2],inactive
COc1ccc(C(=O)Nc2ccccc2)cc1[N+](=O)[O-],Potency,[3],inactive
CCCCCCCCC1CO1 (stereo not given),activation,[1],13.4%
same,outcome,[4],inactive
O=CC(=O)c1ccccc1,Potency,[2],inactive
O=c1nc2s/c(=C\c3ccco3)c(=O)n2nc1Cc1ccccc1,outcome,[7],inactive
same,outcome,[8],inactive
same,Potency,[9],inactive
